Shown are actives, neighbours in structure and some others; about 1.5% of the full set was active somewhere.
GLD-1 TGE inh – GLD-1/TGE RNA complex disruptors, primary screen, biochemical, fluorescence polarization | Female germline-specific tumor suppressor gld-1 (Caenorhabditis elegans), Q17339 | purified GLD-1 + fluorescein TGE RNA | inhibition, % at 5.96 µM | 0.44% of 320,000 active | AID 2280, 2010;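 active = percent inhibition above a per-plate cutoff, the plate mean of test compounds plus 3 SD, cut at about 30% in these data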;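 also: 0% = DMSO wells with GLD-1 and probe and 100% = wells lacking GLD-1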
Keap1-Nrf2 PPI – Keap1-Nrf2 protein-protein interaction inhibitors, primary screen, biochemical, fluorescence polarization, single point; Kelch-like ECH-associated protein 1 (Homo sapiens), Q14145; Keap1 Kelch-Nrf2 peptide fluorescence polarization, 1536-well; inhibition, % at 9.4 µM; 0.15% of 340,000 active; in the data active = inhibition above about 12%; inconclusive = no clear call, values can overlap the other calls; inactive = below about 7.3%;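 also: human Keap1 Kelch domain with fluorescein labeled Nrf2 9mer peptide probe; 0% = neutral control wells and 100% = peptide positive control; higher means more block of Keap1 binding to Nrf2 peptide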
Target sequence (Q14145 whole entry, looked up, the tested form may be a part): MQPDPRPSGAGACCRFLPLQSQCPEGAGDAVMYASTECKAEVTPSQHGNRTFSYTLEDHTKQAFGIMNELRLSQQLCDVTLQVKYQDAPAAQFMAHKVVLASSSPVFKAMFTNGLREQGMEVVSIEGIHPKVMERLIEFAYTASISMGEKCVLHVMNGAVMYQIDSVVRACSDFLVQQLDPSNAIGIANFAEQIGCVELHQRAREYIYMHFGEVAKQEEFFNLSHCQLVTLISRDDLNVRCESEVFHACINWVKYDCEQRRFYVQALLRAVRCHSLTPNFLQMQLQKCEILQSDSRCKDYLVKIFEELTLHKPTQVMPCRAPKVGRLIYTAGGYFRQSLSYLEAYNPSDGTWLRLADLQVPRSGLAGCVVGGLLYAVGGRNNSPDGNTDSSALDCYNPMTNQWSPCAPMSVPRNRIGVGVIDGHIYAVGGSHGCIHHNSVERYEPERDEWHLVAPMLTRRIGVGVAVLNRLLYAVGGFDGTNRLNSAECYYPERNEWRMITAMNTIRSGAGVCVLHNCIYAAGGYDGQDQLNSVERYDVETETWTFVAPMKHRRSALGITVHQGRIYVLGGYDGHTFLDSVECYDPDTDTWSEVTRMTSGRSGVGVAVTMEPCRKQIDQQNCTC
EBV gp42 inh – Epstein-Barr virus gp42 inhibitors, primary screen, biochemical, uHTS, fluorescence polarization | Glycoprotein 42 (Epstein-Barr virus (strain AG876)), Q1HVG2 | Fluorescence polarization binding assay, mP read-out | inhibition, % (tested at 21.74 µM) | 0.42% of 220,000 active; in the data active = inhibition above about 50%
eLon inh – inhibitors of E. coli Lon protease, primary screen, biochemical, fluorescence polarization. 0.42% of 360,000 active. purified E. coli Lon protease. AID 602123, 2011. P0A9M0. inhibition, % at 7.94 µM; in the data active = inhibition above about 13%, passing the limit was not always enough;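 also: 0% = enzyme with probe and DMSO and 100% = no enzyme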
LANA DNA inh – inhibitors of KSHV C-LANA binding to DNA, primary screen, biochemical, fluorescence polarization, FAM-LBS DNA, MBP-C-LANA, single point; inhibition, % at 9 µM; 0.078% of 340,000 active; AID 504423, 2011;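 active = highest replicate inhibition at or above 60% at 9 µM, even if other replicates fall short; inactive = all replicates below 60% inhibition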;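 also: 0% = neutral control wells and 100% = 4 µM acridine orange control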
LANA-H2B inh – blockers of LANA interaction with H2A/H2B – biochemical, FP readout, HTS, primary screen. Protein LANA1 (Human herpesvirus 8 type P (isolate GK18)), Q9QR71. cell-free LANA-H2A/H2B peptide, fluorescence polarization. inhibition, % (concentration not given with the values). 0.6% of 320,000 active. AID 2629, 2010; in the data active = inhibition mostly above about 10%, no sharp cut-off; inactive = mostly below about 6.7%
GLD-1 TGE cf – GLD-1/TGE RNA binding inhibitors, retest, confirmation, biochemical, fluorescence polarization, triplicate; shares compounds with GLD-1 TGE inh; GLD-1/FL-TGE RNA fluorescence polarization; inhibition, % at 5.96 µM; 10% of 550 active; AID 2459, 2010;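 active = average inhibition across triplicates above the hit cutoff set in the primary screen, cut at about 32% in these data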;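 also: 0% = GLD-1 with RNA probe and DMSO and 100% = wells lacking GLD-1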
E coli Lon conf – E. coli Lon protease inhibitor retest, confirmation, biochemical, fluorescence polarization; shares compounds with eLon inh; purified E. coli Lon; inhibition, % at 7.94 µM; 31% of 1,400 active; AID 602230, 2012; in the data active = inhibition above about 16%;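 also: 0% = enzyme with probe and DMSO and 100% = no enzyme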
* marks the source's active call; other numbers are inactive results; ? = inconclusive; . = not tested or not shown; + = active, no number.

SMILES	GLD-1 TGE inh	Keap1-Nrf2 PPI	EBV gp42 inh	eLon inh	LANA DNA inh	LANA-H2B inh	GLD-1 TGE cf	E coli Lon conf
Clc1ccc(/C=N/c2c(-c3ccco3)nc3ccccn23)cc1	45*	2	23	26*	4	5	44*	-4
COC(=O)c1cc2c(C)cc3ccc(C)cn3c-2c1C(=O)OC	55*	4	88*	40*	9	4	41*	78*
COc1cc(OC)nc(Nc2nc(C(N)Cc3ccc(C(F)(F)F)cc3)cs2)n1 (stereo unspecified)	.	.	.	8	.	.	.	.
COC(=O)C1(C#N)C(c2ccccc2)C1(C(=O)OC)C(=O)OC (stereo unspecified)	2	-1	-16	-2	1	1	.	.
O=C(C1=C(O)C(=O)N(CCN2CCOCC2)C1c1ccc(F)cc1)c1cc2ccccc2o1 (stereo unspecified)	-1	-7	.	-1	-1	-7	.	.
CCOC(=O)Cc1csc(/N=C/c2c(O)n(-c3ccc(C)cc3C)c(=O)c3ccccc23)n1	38*	-1	-25	-6	3	2	-26	.
O=[N+]([O-])c1cccnc1Sc1ccc(F)cc1	-10	.	.	3	.	4	.	.
Cn1c(=O)cc2c3c(c(N4CCCCC4)ccc31)C(=O)c1ccccc1-2	82*	.	74*	+	.	22*	46*	73*
O=C(O)c1ccc2c(c1)[C@@H]1C=CC[C@@H]1[C@H](c1ccccn1)N2	34*	6	.	17	98*	3	10	.
Cc1cccc(NC(=O)c2cccc(NC3=NC4CS(=O)(=O)CC4S3)c2)c1 (stereo unspecified)	5	-5	.	-3	0	0	.	.
CCn1c(CSc2nnc3ccccn23)nc2cc(C(=O)O)ccc21	95*	-1	83*	52*	3	-1	32*	42*
COc1ccccc1CNCC(=O)Nc1ccc(N(C)C)cc1	50*	5	.	3	3	0	-2	.
COc1ccc(NS(=O)(=O)c2ccc(Cl)s2)cn1	50*	5	57*	19*	15	5	54*	35*
Cc1ccc(Nc2nnc(C)c3ccccc23)c(C)c1	-1	-3	.	-1	-1	2	.	.
S=C(Nc1ccc2nc(-c3ccccn3)c(-c3ccccn3)nc2c1)N1CCOCC1	40*	1	15	20*	9	8	6	7
O=C(O)Cc1cc(C(=O)Nc2ccc(Br)cc2)sc1-c1ccccc1	10	.	-6	.	.	1	.	.
CCCCN(CCCNC(=O)c1ccc2c(c1)NC(=O)CN2C)c1ccccc1	.	.	.	0	.	.	.	.
Cc1cccc(NC(=O)COC(=O)c2cccc3c2C(=O)c2ccccc2C3=O)c1C	1	-4	2	5	-2	.	.	.
CN(C)c1ccc(CNC(=O)C2(C)Cc3c(-c4cccc(C(N)=O)c4)ccnc3O2)cc1 (stereo unspecified)	.	.	.	12	.	.	.	.
CCN(C(=O)c1ccc2c(c1)OCO2)C1CCS(=O)(=O)C1 (stereo unspecified)	-5	-1	.	-2	-1	1	.	.
Oc1ccc(/C=N/NC(=S)Nc2cccnc2)c(O)c1O	.	-4	15	24*	12	.	.	27*
O=C(c1ccccc1)[C@@H]1[C@@H]2C(=O)N(c3ccc(F)cc3)C(=O)[C@@H]2C2CCCN21 (stereo partly specified)	37*	2	4	23*	14	11	0	29*
N#CC1=C(N)C(C#N)(C#N)[C@H](c2c(F)cccc2F)[C@H]2CC3(CC=C12)OCCO3	55*	1	32	13	6	2	19	.
C=CCNC(=O)/C(C#N)=C/c1ccccc1[N+](=O)[O-]	31*	-6	22	23*	-1	7	45*	19*
O=C(O)c1cc(NC(=O)c2ccccc2F)cc(NC(=O)c2ccccc2F)c1	3	2	.	2	-1	4	.	.
SMILES	GLD-1 TGE inh	Keap1-Nrf2 PPI	EBV gp42 inh	eLon inh	LANA DNA inh	LANA-H2B inh	GLD-1 TGE cf	E coli Lon conf
CC1(CCl)N([O-])C2=C(CCCC2)[N+]1=O (stereo unspecified)	3	-1	-30	0	0	-6	.	.
CN1c2ccccc2N(C)C1(C)c1ccccc1	48*	5	3	38*	11	-3	9	3
COc1ccc(CN2C(=O)c3ccccc3C2C(=O)NC2CCCC(C)C2C)c(OC)c1 (stereo unspecified)	.	4	7	2	-1	.	.	.
CCN(CC)c1ccc2nc3c4ccccc4c(=O)cc-3oc2c1	.	.	.	.	.	5	.	.
N#Cc1cc(Oc2ccc3ccccc3c2)c(-n2nnc3ccccc32)cc1C#N	-5	-3	-14	4	2	-9	.	.
O=C(NC12CC3CC(CC(C3)C1)C2)c1cnccn1	34*	2	14	15*	7	3	-10	-22
CC(=O)c1ccc(NC(=O)c2cccc(N3C(=O)c4ccccc4C3=O)c2)cc1	-4	-1	.	4	0	-1	.	.
Cc1cccc(OCc2nnc(SCC(=O)Nc3nccs3)o2)c1	2	5	-8	13	-2	-1	.	.
Cn1c(CNc2ccc(Cl)cc2)nc2ccccc21	3	2	-2	-5	0	1	.	.
Cc1ccnc(Nc2nc(-c3ccc(Cl)cc3)cs2)c1	32*	1	.	-14	2	0	-4	.
CC(=O)C1=C(O)C(=O)N(c2ccccn2)C1c1cccc(F)c1 (stereo unspecified)	1	-3	.	0	0	5	.	.
CN1C(=O)N(C)c2ccc(C=O)c3cccc1c23	40*	2	49	16*	2	0	23	15
O=C(CN1C(=O)NC2(CCCCC2)C1=O)Oc1ccc2c(C(F)(F)F)cc(=O)oc2c1	59*	-1	.	54*	12	4	49*	33*
COc1cccc(=O)c2c(C)n(-c3ccc(C(=O)O)cc3)c(C)c12	38*	-6	13	27*	27	-2	14	11
